Data as given in the supplement of paper PMC10849652.
Of roughly 7,900 targets only a part is listed; those with a hit were picked by preference. About 0.6% of all pairs of compound and target were hits. Values without a mark were called inactive.

What follows are targets tested with CS(=O)(=O)c1ccc(-c2cnc(N)c(C(=O)Nc3ccccc3)n2)cc1 (assay: log2 fold change, soluble protein after heating vs DMSO (PISA); higher = thermal stabilisation; K562 cells, 10 uM, 30 min; active = over 0.2 and 3.5 SD of the protein, either way, in both replicates (recomputed)).
Method in brief: (§1)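 Values are thermal stability changes relative to control samples and are taken from duplicates. They are stated as log2 fold changes. Before quantification by TMTpro 16plex LC-MS/MS with equalised channel sums, K562 cells at 2×10^6 cells/mL were treated with 10 μM compound for 30 min, heated in aliquots for 3 min across 48°C-58°C, pooled, extracted in PBS with 0.5% NP-40 at 4°C, and centrifuged at 21,000xg for 90 min to give the soluble supernatant.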

Sequence of UniProt P11233 (P11233 whole entry, looked up): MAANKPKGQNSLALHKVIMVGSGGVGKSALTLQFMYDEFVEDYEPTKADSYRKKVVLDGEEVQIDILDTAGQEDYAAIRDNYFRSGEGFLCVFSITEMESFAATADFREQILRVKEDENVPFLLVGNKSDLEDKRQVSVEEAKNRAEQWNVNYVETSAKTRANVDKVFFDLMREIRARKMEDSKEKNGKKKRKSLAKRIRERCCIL
Sequence of UniProt P63208 (P63208 whole entry, looked up): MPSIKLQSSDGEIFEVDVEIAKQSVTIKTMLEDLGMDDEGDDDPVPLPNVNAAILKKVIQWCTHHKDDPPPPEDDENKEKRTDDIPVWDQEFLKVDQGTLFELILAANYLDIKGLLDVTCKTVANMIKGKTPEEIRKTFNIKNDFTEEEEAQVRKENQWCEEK
Sequence of UniProt Q9NTZ6 (Q9NTZ6 whole entry, looked up): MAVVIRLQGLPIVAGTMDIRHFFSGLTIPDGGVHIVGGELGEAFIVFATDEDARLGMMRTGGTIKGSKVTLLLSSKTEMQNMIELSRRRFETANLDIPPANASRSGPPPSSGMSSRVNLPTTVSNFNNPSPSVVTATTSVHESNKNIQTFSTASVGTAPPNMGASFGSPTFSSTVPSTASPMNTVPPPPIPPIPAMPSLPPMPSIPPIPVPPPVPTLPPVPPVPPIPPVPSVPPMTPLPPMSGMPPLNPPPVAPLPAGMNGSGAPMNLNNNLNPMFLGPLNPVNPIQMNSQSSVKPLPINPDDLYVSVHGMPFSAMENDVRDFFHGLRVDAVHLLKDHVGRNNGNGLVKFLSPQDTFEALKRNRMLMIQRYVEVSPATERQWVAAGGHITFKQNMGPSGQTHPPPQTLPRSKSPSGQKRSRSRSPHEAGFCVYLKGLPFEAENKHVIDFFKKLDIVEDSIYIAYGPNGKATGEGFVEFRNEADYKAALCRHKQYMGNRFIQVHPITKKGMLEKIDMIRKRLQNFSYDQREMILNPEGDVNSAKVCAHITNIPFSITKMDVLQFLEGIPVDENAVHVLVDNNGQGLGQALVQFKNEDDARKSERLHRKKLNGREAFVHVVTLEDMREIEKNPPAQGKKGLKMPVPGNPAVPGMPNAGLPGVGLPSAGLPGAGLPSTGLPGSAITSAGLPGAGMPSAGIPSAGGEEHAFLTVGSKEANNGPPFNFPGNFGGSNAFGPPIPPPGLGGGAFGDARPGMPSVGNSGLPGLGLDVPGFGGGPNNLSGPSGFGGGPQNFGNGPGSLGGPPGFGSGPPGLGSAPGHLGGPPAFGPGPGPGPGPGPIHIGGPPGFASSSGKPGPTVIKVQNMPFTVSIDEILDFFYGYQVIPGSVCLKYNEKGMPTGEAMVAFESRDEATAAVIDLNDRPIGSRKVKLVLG
Sequence of UniProt Q9H4A4 (Q9H4A4 whole entry, looked up): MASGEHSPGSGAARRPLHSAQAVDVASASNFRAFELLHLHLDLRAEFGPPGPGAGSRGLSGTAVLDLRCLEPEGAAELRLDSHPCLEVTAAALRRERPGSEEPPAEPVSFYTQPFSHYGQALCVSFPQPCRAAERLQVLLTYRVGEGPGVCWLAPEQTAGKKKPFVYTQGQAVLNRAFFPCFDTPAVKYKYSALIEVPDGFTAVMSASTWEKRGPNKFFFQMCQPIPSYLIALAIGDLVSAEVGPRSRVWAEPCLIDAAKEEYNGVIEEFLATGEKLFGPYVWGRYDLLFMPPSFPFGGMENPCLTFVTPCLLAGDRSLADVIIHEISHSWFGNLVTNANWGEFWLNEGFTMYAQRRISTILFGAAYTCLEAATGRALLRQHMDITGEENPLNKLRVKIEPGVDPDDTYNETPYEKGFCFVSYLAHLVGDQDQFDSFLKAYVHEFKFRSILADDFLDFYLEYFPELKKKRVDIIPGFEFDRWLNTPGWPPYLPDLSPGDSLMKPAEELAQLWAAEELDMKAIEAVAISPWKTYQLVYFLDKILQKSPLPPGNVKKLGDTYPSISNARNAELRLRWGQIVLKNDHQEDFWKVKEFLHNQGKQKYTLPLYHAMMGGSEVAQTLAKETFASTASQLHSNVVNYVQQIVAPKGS
Sequence of UniProt Q8TD22 (Q8TD22 whole entry, looked up): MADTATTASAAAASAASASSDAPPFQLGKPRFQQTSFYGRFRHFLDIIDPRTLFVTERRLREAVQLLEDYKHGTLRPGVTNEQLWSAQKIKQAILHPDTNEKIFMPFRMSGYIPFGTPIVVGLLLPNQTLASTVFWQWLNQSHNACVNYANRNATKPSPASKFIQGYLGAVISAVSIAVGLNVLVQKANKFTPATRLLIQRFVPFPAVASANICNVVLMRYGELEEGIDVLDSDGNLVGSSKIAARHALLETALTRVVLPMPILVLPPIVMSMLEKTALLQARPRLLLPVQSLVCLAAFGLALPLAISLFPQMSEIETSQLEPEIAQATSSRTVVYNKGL
Sequence of UniProt P51151 (P51151 whole entry, looked up): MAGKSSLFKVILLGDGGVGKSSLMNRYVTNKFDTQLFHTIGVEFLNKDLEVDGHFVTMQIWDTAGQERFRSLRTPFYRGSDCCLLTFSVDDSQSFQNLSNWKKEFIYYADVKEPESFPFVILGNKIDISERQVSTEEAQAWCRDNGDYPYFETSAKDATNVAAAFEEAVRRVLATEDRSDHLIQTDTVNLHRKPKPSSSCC
Sequence of UniProt Q8IXJ6 (Q8IXJ6 whole entry, looked up): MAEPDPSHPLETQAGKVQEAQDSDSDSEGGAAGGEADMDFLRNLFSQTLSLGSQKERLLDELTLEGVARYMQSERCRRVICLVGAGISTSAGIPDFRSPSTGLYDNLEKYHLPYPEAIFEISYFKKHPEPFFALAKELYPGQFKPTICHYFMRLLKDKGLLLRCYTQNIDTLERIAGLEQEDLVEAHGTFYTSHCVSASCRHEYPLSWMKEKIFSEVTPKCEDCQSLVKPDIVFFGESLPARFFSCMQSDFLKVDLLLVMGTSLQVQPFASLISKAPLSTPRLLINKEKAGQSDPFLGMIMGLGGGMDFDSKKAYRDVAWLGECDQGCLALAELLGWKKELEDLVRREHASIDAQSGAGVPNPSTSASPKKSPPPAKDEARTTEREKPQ
Sequence of UniProt Q04864 (Q04864 whole entry, looked up): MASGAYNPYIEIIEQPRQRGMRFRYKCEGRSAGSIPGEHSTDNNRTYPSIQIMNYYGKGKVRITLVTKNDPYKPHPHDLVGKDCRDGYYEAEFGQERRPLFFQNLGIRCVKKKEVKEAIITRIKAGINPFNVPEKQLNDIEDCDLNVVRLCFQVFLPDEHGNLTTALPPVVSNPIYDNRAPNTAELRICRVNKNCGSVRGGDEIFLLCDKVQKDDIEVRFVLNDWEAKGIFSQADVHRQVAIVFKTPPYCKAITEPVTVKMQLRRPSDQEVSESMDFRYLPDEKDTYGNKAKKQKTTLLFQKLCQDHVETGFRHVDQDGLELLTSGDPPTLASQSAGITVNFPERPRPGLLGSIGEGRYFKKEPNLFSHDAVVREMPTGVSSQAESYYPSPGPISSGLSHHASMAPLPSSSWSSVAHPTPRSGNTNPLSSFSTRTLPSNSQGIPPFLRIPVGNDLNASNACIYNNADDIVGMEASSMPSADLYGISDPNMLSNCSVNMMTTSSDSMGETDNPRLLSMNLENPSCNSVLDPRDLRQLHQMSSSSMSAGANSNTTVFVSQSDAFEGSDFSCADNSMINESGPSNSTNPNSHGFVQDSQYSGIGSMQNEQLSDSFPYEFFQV
Sequence of UniProt Q99643 (Q99643 whole entry, looked up): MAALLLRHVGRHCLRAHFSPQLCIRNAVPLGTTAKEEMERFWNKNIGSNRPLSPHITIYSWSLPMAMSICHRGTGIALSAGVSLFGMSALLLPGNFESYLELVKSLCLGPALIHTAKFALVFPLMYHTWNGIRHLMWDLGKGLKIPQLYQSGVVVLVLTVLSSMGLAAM
Sequence of UniProt O43818 (O43818 whole entry, looked up): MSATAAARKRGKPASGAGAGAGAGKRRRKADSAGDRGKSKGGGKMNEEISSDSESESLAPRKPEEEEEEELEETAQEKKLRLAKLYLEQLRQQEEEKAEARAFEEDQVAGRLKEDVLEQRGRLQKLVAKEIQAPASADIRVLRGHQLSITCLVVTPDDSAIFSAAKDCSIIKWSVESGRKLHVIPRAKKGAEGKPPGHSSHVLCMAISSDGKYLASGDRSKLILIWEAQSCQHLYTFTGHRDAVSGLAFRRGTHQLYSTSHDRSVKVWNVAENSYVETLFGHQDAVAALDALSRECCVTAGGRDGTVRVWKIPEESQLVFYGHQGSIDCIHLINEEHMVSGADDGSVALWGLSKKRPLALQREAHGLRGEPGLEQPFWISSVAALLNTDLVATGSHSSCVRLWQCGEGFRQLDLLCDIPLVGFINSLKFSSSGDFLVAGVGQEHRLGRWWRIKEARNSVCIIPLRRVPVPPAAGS
Sequence of UniProt Q9NQG5 (Q9NQG5 whole entry, looked up): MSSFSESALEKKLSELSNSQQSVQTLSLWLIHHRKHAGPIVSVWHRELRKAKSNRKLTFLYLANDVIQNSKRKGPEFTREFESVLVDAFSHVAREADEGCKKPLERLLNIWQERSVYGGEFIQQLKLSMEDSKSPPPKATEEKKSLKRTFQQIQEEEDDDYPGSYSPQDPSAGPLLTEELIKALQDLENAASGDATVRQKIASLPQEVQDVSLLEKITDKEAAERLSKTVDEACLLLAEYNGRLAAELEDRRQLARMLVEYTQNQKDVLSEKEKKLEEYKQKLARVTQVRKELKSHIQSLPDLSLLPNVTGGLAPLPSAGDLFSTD
Sequence of UniProt Q96I25 (Q96I25 whole entry, looked up): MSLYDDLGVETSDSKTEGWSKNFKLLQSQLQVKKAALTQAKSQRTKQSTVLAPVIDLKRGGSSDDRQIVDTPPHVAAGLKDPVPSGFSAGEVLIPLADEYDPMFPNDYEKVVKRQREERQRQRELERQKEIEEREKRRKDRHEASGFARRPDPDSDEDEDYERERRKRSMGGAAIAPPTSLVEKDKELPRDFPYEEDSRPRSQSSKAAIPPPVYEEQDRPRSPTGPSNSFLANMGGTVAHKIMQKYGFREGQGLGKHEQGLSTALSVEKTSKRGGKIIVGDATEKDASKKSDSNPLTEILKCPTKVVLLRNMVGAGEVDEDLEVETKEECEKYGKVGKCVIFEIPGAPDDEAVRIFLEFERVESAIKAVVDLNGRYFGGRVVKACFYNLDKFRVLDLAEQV

Target | log2 fold change
SLBP (UniProt Q14493) | -0.026
RDH10 (UniProt Q8IZV5) | -0.016
SAFB2 (UniProt Q14151) | -0.079
SEC23A (UniProt Q15436) | 0.001
SCG3 (UniProt Q8WXD2) | -0.069
RUFY1 (UniProt Q96T51) | -0.04
SLC19A1 (UniProt P41440) | -0.097
SFXN5 (UniProt Q8TD22) | 0.144
RAC3 (UniProt P60763) | 0.074
RPRD1B (UniProt Q9NQG5) | -0.104
SDHC (UniProt Q99643) | -0.304
RRAGC (UniProt Q9HB90) | 0.016
RPS19 (UniProt P39019) | -0.12
RHEB (UniProt Q15382) | -0.001
RBM17 (UniProt Q96I25) | -0.043
SIRT2 (UniProt Q8IXJ6) | 0.042
RBM12 (UniProt Q9NTZ6) | 0.079

Target | log2 fold change
SASH1 (UniProt O94885) | 0.023
RPS20 isoform 2 (UniProt P60866) | -0.062
RPP14 (UniProt O95059) | -0.048
RBM25 (UniProt P49756) | -0.071
RCOR1 (UniProt Q9UKL0) | 0.011
RPS12 (UniProt P25398) | -0.041
RAB9A (UniProt P51151) | 0.007
REL (UniProt Q04864) | 0.079
RAB5C isoform 2 (UniProt P51148) | -0.015
RPS27A (UniProt P62979) | 0.05
SKP1 (UniProt P63208) | -0.052
RRP9 (UniProt O43818) | -0.05
RALA (UniProt P11233) | 0.026
SDHAF2 (UniProt Q9NX18) | -0.042
RBM39 (UniProt Q14498) | -0.043
RNPEP (UniProt Q9H4A4) | 0.037

What follows are targets tested with C[C@@H](Oc1cc(-c2cnn(C3CCNCC3)c2)cnc1N)c1c(Cl)ccc(F)c1Cl [crizotinib] in the same assay as above.
Method in brief: as §1

Target | log2 fold change
SLBP (UniProt Q14493) | -0.042
RDH10 (UniProt Q8IZV5) | 0.087
SAFB2 (UniProt Q14151) | -0.016
SEC23A (UniProt Q15436) | -0.016
SCG3 (UniProt Q8WXD2) | 0.074
RUFY1 (UniProt Q96T51) | -0.003
SLC19A1 (UniProt P41440) | 0.086
SFXN5 (UniProt Q8TD22) | 0.021
RAC3 (UniProt P60763) | 0.097
RPRD1B (UniProt Q9NQG5) | 0.072
SDHC (UniProt Q99643) | 0.08
RRAGC (UniProt Q9HB90) | -0.262
RPS19 (UniProt P39019) | 0.023
RHEB (UniProt Q15382) | 0.038
RBM17 (UniProt Q96I25) | -0.065
SIRT2 (UniProt Q8IXJ6) | -0.015
RBM12 (UniProt Q9NTZ6) | 0.005

Target | log2 fold change
SASH1 (UniProt O94885) | -0.122
RPS20 isoform 2 (UniProt P60866) | 0.013
RPP14 (UniProt O95059) | -0.046
RBM25 (UniProt P49756) | -0.052
RCOR1 (UniProt Q9UKL0) | -0.033
RPS12 (UniProt P25398) | 0.078
RAB9A (UniProt P51151) | -0.119
REL (UniProt Q04864) | -0.04
RAB5C isoform 2 (UniProt P51148) | 0.099
RPS27A (UniProt P62979) | 0.053
SKP1 (UniProt P63208) | 0.027
RRP9 (UniProt O43818) | 0.084
RALA (UniProt P11233) | 0.112
SDHAF2 (UniProt Q9NX18) | -0.183
RBM39 (UniProt Q14498) | -0.114
RNPEP (UniProt Q9H4A4) | -0.081

The targets below were run with C[C@@H]1COCCN1C2=NC(=NC(=C2)C3(CC3)S(=O)(=O)C)C4=C5C=CNC5=CC=C4 in the same assay as above.
Method in brief: as §1

Target | log2 fold change
SLBP (UniProt Q14493) | 0.132
RDH10 (UniProt Q8IZV5) | 0.116
SAFB2 (UniProt Q14151) | -0.316
SEC23A (UniProt Q15436) | 0.061
SCG3 (UniProt Q8WXD2) | -0.089
RUFY1 (UniProt Q96T51) | -0.034
SLC19A1 (UniProt P41440) | 0.041
SFXN5 (UniProt Q8TD22) | 0.073
RAC3 (UniProt P60763) | 0.073
RPRD1B (UniProt Q9NQG5) | 0.062
SDHC (UniProt Q99643) | 0.457 (active)
RRAGC (UniProt Q9HB90) | 0.008
RPS19 (UniProt P39019) | -0.309
RHEB (UniProt Q15382) | 0.096
RBM17 (UniProt Q96I25) | 0.106
SIRT2 (UniProt Q8IXJ6) | -0.002
RBM12 (UniProt Q9NTZ6) | 0.16

Target | log2 fold change
SASH1 (UniProt O94885) | -0.077
RPS20 isoform 2 (UniProt P60866) | -0.176
RPP14 (UniProt O95059) | 0.019
RBM25 (UniProt P49756) | 0.09
RCOR1 (UniProt Q9UKL0) | 0.095
RPS12 (UniProt P25398) | -0.098
RAB9A (UniProt P51151) | -0.006
REL (UniProt Q04864) | 0.005
RAB5C isoform 2 (UniProt P51148) | 0.015
RPS27A (UniProt P62979) | -0.229
SKP1 (UniProt P63208) | -0.039
RRP9 (UniProt O43818) | -0.2
RALA (UniProt P11233) | 0.088
SDHAF2 (UniProt Q9NX18) | 0.07
RBM39 (UniProt Q14498) | 0.033
RNPEP (UniProt Q9H4A4) | 0.081
